SENP6 inh = inhibitors of human SENP6 protease; 330,000 compounds, 1.8% hits; Q9GZR1; Recombinant SENP6 catalytic domain, aminoluciferin luminescence; inhibition, % at 10 µM; AID 2599;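 active = inhibition above about 50% at the single tested dose, limit read from the data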;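 also: plate controls were DMSO wells with enzyme for no effect and DMSO wells lacking enzyme for full effect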
SENP8 block-1 = blocks the human protease SENP8 | Q96LD8 | 330,000 compounds, 1.2% hits | purified SENP8, Z-RLRGG-aminoluciferin cleavage, luminescence | inhibition, % at 10 µM; in the data active = inhibition above about 50%
SENP7 inh = blocks the human protease SENP7; Q9BQF6; recombinant SENP7, Z-RLRGG-aminoluciferin luminescence, 40 min; inhibition, % at 5 µM; 330,000 compounds, 1.5% hits; AID 434973;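 active = inhibition above about 50% at the single test dose, limit read from the data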;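 also: plate controls were DMSO with enzyme for no effect and no enzyme buffer wells for full effect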
Target sequence (Q9BQF6 706-1050 limits assumed): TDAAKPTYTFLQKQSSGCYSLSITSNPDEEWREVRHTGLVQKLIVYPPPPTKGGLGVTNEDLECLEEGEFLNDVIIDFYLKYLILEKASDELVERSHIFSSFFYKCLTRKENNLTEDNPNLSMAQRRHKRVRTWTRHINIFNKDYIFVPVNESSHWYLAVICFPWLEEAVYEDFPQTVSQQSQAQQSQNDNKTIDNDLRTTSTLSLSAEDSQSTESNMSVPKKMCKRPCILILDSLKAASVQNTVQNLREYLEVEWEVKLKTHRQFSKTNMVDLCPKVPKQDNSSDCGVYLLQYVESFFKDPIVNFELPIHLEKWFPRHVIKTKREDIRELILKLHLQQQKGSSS
C8 TRAIL sens = caspase-8 TRAIL sensitization | NB7+C8 cells + TRAIL, ATPlite viability luminescence | inhibition (viability loss, TRAIL sensitization), % at 10 µM | 360,000 compounds, 1% hits;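 active = compounds causing at least 50% loss of cell viability in the single-dose screen, relative to plate controls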
PPC-1+TRAIL kill = kills PPC-1 cancer cells in the presence of TRAIL; AID 1443; PPC-1 cells + TRAIL, ATPLite viability luminescence; cell killing (% activity), % at 4 µM or 5 µM; 220,000 compounds, 0.41% hits;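 active = cell killing above 50% in the first pass at 4 µM, then a duplicate retest at 5 µM averaging 50% or more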;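 also: plate controls were cells with TRAIL plus DMSO for no effect and medium-only wells lacking cells for full effect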
SENP8 block-2 = blocks human SENP8 cleavage of Nedd8 substrate; Q96LD8; recombinant SENP8, Nedd8 substrate fluorescence; inhibition, % at 20 µM; 360,000 compounds, 0.64% hits; AID 602440; in the data active = inhibition mostly above about 40%, no sharp cut-off; inactive = mostly below about 27%
SENP8 confirm = human SENP8 inhibition, confirmed. inhibition, % at 12.5 µM. AID 488912. 6,200 compounds, 40% hits. Recombinant SENP8, Z-RLRGG-aminoluciferin luminescence, 60 min. shares compounds with SENP7 inh;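 active = mean inhibition across replicates above about 50%, limit read from the data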
SENP6 confirm = human SENP6 inhibition, confirmed | shares compounds with SENP7 inh | recombinant SENP6, Z-RLRGG-aminoluciferin luminescence | inhibition, % at 12.5 µM | 6,200 compounds, 58% hits | AID 488915
SENP7 confirm = confirmation of human SENP7 protease inhibitors; shares compounds with SENP7 inh; recombinant SENP7, Z-RLRGG-aminoluciferin luminescence, 40 min; inhibition, % at 12.5 µM; 6,200 compounds, 69% hits; AID 488917
Casp3 SENP sel = selectivity test for SENP inhibitors: human caspase-3 inhibition; shares compounds with SENP7 inh; purified caspase-3, Z-DEVD-aminoluciferin luminescence, 60 min; inhibition, % at 12.5 µM; 6,200 compounds, 60% hits; AID 488918;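 active = mean inhibition above about 50%, limit read from the data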;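 also: plate controls were enzyme with DMSO for no effect and wells without caspase-3 for full effect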
Target sequence (P42574 28-227 limits assumed): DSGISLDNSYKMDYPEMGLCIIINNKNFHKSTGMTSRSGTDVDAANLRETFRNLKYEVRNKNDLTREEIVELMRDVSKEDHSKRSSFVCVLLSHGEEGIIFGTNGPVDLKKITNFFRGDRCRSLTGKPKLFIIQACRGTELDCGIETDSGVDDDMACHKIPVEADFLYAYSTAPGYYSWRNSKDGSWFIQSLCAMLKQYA
SENP luc ctr = interferes with luciferase luminescence in SENP counter-screen; AID 488919; shares compounds with SENP7 inh; inhibition, % at 12.5 µM; 6,200 compounds, 39% hits; Pre-incubated SENP8/Z-RLRGG-aminoluciferin, luciferase luminescence interference;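 active = mean inhibition above about 50% when retested at one dose, limit read from the data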;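 also: plate controls were DMSO wells with completed reaction for no effect and substrate without enzyme for full effect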
* hit, by the source's call; i = inactive; · = not tested or not shown. Only some compounds are listed: those with a hit (about 3% of all), similar ones and a draw of the others.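 The calls were made as follows, unless noted: active = mean inhibition above about 50% in the one-dose retest (limit read from the data); inactive = the rest.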

SMILES	SENP6 inh	SENP8 block-1	SENP7 inh	C8 TRAIL sens	PPC-1+TRAIL kill	SENP8 block-2	SENP8 confirm	SENP6 confirm	SENP7 confirm	Casp3 SENP sel	SENP luc ctr
COc1ccccc1CNC(=O)OCc1nccnc1C(=O)Nc1ccc(Br)cn1	14	-10	20	13	·	-4	·	·	·	·	·
CCOc1ccc2oc(C(=O)Nc3nccs3)c(C)c2c1	11	22	78*	41	·	-186	19	14	26	39	11
CC(=O)N(C)c1ccc(N=Nc2c(C)[nH]n(C(N)=S)c2=O)cc1	78*	78*	85*	18	-17	18	86*	87*	98*	96*	90*
Cc1[nH]nc(Nc2ccc(C(C)C)cc2)c1[N+](=O)[O-]	51*	39	16	22	28	15	42	39	77*	25	13
CSc1ccc(NC(=O)Nc2cccn(Cc3ccccc3F)c2=O)cc1	63*	44	49	25	·	-190	21	9	43	26	-2
COc1ccc2cc3cc(C(=O)N4CCN(C5CCCCC5)CC4)oc3nc2c1	4	-2	3	12	·	-442	·	·	·	·	·
CC1CCc2c(sc(NC(=O)c3ccco3)c2C(=O)O)C1 (stereo not drawn)	78*	62*	5	14	·	-107	78*	72*	88*	66*	65*
COc1ccc(OC)c(/C=C/C(=O)OCC(=O)N2CCN(S(=O)(=O)c3ccc(C)cc3C)CC2)c1	-8	9	0	-7	·	i	·	·	·	·	·
COCCCNc1nc2c(-c3ccc(Cl)cc3)nnn2c2ccccc12	2	5	2	5	12	-376	·	·	·	·	·
Cc1[nH]n(C(N)=S)c(=O)c1N=Nc1ccc(Br)cc1	93*	92*	82*	10	·	28	-8	10	20	26	-2
O=C(O)c1cc([N+](=O)[O-])ccc1NCCCc1ccccc1	74*	68*	-1	5	·	7	75*	69*	73*	52*	71*
Clc1ccc(-c2nnc(N3CCCC3)nn2)cc1	68*	2	-5	10	-10	13	38	41	58*	55*	10
CCNC(=O)COC(=O)c1ccc(-c2nc3ccccc3s2)s1	96*	96*	99*	11	29	-388	87*	96*	101*	93*	11
COc1cccc(N=Nc2c(N)[nH][nH]c2=O)c1	0	0	22	8	9	38	·	·	·	·	·
CCCCN(C(=O)C1CC(=O)N(c2ccc(CC)cc2)C1)c1c(N)n(CCC)c(=O)[nH]c1=O (stereo not drawn)	1	4	5	-2	·	2	·	·	·	·	·
COc1ccc(C(=O)c2ccc(OC)c(OC)c2)cc1OC	2	-8	-13	-3	6	9	·	·	·	·	·
O=C(Nc1nc2ccccc2[nH]1)c1cccc(F)c1	91*	82*	91*	43	·	-4	8	84*	98*	92*	33
COc1ccccc1N1CCN(C(=O)c2ccc3c(c2)NC(=O)C(CSCc2ccccc2C)N3)CC1 (stereo not drawn)	6	10	1	·	·	·	·	·	·	·	·
O=C(Nc1cccnc1)c1cc(-c2ccccc2O)on1	8	88*	96*	5	23	10	73*	72*	99*	91*	89*
CC(C)(C)c1ccc(S(=O)(=O)N2CCCC2C(=O)NC2=NCCS2)cc1 (stereo not drawn)	-2	3	-5	5	-5	18	·	·	·	·	·
Cc1ccc(Nc2nnc(SCC(=O)NCCN3C(=O)CSC3=O)s2)cc1C	25	46	53*	53*	48	8	51*	46	78*	64*	55*
COc1ccccc1NC(=O)C(=O)c1cn(CC(=O)N2CCOCC2)c2ccccc12	52*	47	56*	4	·	13	9	40	17	10	2
COc1ccc(C(CC(=O)c2ccc(O)cc2)S(=O)(=O)c2ccc(C)cc2)cc1 (stereo not drawn)	50	28	55*	23	8	5	52*	22	69*	18	58*
CCN1C(=O)/C(=C\N2CCCc3ccccc32)SC1=S	10	-3	-4	-1	8	24	·	·	·	·	·
O=C(Nc1ccc(N2CCCCC2)cc1)c1ccc(F)cc1	79*	68*	83*	38	48	12	11	14	20	47	10
SMILES	SENP6 inh	SENP8 block-1	SENP7 inh	C8 TRAIL sens	PPC-1+TRAIL kill	SENP8 block-2	SENP8 confirm	SENP6 confirm	SENP7 confirm	Casp3 SENP sel	SENP luc ctr
CCCCCCSC1=C(C#N)C(=O)NC2(CCCCC2)S1	35	59*	-1	3	17	40	8	87*	94*	40	88*
Cc1ccc([N+](=O)[O-])cc1NC(=S)NCCc1ccccc1	-7	2	-5	3	·	7	·	·	·	·	·
CC(=O)Nc1ccc(S(=O)(=O)NC2=C(N3CCN(c4ccc(F)cc4)CC3)C(=O)c3ccccc3C2=O)cc1	63*	29	44	47	24	78*	31	56*	19	53*	-1
CNC(=O)c1ccc(-c2sc3nc(N4CCOCC4)c4c(c3c2N)CCCC4)o1	55*	5	35	-6	11	-251	2	8	5	4	-1
Cc1ccc(C(=O)Nc2ccc([N+](=O)[O-])cn2)o1	53*	12	19	-6	16	17	35	29	72*	77*	24
COc1ccc(-c2nc3ccc([N+](=O)[O-])cc3o2)cc1	24	10	69*	-2	22	2	-4	3	8	13	1
O=[N+]([O-])c1ccccc1/C=N/Nc1nccnc1Cl	23	22	34	-12	-3	15	·	·	·	·	·
Clc1ccc(/C=N/Nc2ccccn2)cc1	13	52*	69*	14	10	7	4	54*	72*	51*	9
CC(C)NC(=O)C1(C#N)C=C1c1ccccc1 (stereo not drawn)	·	·	·	1	·	2	·	·	·	·	·
Nc1ccccc1N=Nc1ccccc1N	86*	77*	85*	24	·	-88	85*	83*	96*	73*	64*
